Source: paper PMC8384837, “Expanding the binding specificity for RNA recognition by a PUF domain”
Substitutions are numbered along the chain they refer to.

What was measured:
Test in all cases: yeast three-hybrid, YBZ-1, SC-Leu-His + 0.5 mM 3-AT, 4 days
Settings in all cases: tags: N-Gal4 AD-HA kept; label: inside an RPR1-promoter hybrid RNA with tandem MS2 sites; ssRNA
PUM1 PUF domain R1-RLQ = PUM1 PUF domain R1-RLQ (Homo sapiens, UniProt Q14671 828-1176, S863R;R864L)
How it was run: (§1)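 Sequencing with Illumina followed PCR amplification of the repeat regions from transformants grown four days on SC-Leu (input) or SC-Leu-His + 0.5 mM 3-AT (selection). The transformants were strain YBZ-1 with a LexA–MS2 coat fusion and a HIS3 reporter, carrying Pumilio-1 PUF domain libraries and matching RNA elements. The interaction score is the log change in variant frequency from input to selection, computed in log2 with a pseudocount of 1 for absent variants.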

PUM1 PUF domain R5-RRG = PUM1 PUF domain R5-RRG (Homo sapiens, UniProt Q14671 828-1176, C1007R;Q1011G)
How it was run: as §1

PUM1 PUF domain R5-SHL = PUM1 PUF domain R5-SHL (Homo sapiens, UniProt Q14671 828-1176, C1007S;R1008H;Q1011L)
How it was run: as §1

PUM1 PUF domain R6-VWT = biological target: T1, PUM1 PUF domain R6-VWT (Homo sapiens, UniProt Q14671 828-1176, N1043V;Y1044W;Q1047T)
T1 sequence: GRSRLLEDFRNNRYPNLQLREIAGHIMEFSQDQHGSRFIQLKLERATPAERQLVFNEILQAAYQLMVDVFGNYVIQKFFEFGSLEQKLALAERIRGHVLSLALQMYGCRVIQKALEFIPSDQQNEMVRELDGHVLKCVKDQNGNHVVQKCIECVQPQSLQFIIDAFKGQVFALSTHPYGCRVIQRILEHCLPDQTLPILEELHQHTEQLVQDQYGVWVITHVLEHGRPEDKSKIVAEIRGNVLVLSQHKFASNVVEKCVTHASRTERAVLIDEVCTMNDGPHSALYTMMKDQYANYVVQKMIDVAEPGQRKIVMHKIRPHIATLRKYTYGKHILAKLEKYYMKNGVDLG
How it was run: as §1

PUM1 PUF domain R3-YYG = PUM1 PUF domain R3-YYG (Homo sapiens, UniProt Q14671 828-1176, C935Y;R936Y;Q939G)
How it was run: as §1

PUM1 PUF domain R2-LFI = PUM1 PUF domain R2-LFI (Homo sapiens, UniProt Q14671 828-1176, N899L;Y900F;Q903I)
How it was run: as §1

PUM1 PUF domain R5-RKP = PUM1 PUF domain R5-RKP (Homo sapiens, UniProt Q14671 828-1176, C1007R;R1008K;Q1011P)
How it was run: as §1

PUM1 PUF domain R5-RCK = PUM1 PUF domain R5-RCK (Homo sapiens, UniProt Q14671 828-1176, C1007R;R1008C;Q1011K)
How it was run: as §1

PUM1 PUF domain R6-IFT = biological target: T2, PUM1 PUF domain R6-IFT (Homo sapiens, UniProt Q14671 828-1176, N1043I;Y1044F;Q1047T)
T2 sequence: T1 sequence with V216I, W217F
How it was run: as §1

PUM1 PUF domain R6-EWL = biological target: T3, PUM1 PUF domain R6-EWL (Homo sapiens, UniProt Q14671 828-1176, N1043E;Y1044W;Q1047L)
T3 sequence: T1 sequence with V216E, T220L
How it was run: as §1

## GGCUAGAACUAGUGGAUCCCCCGGCGCCCGGCGGCUCGAGCCCGGGUAAGUGUAAAUCGUCUGCAUGCCGCCGGGCGCCAUGCCUGCAGGUCGACUCUAGAAAACAUG
PUM1 PUF domain R1-RLQ
  binding signal: 5.58 log2 enrichment (interaction score)

## GGCUAGAACUAGUGGAUCCCCCGGCGCCCGGCGGCUCGAGCCCGGGUAAGUGUUAAUAGUCUGCAUGCCGCCGGGCGCCAUGCCUGCAGGUCGACUCUAGAAAACAUG
PUM1 PUF domain R5-RRG
  binding signal: 4.55 log2 enrichment (interaction score)
PUM1 PUF domain R5-SHL
  binding signal: 2.85 log2 enrichment (interaction score)

## GGCUAGAACUAGUGGAUCCCCCGGCGCCCGGCGGCUCGAGCCCGGGUAAGUGUAAAUAGUCUGCAUGCCGCCGGGCGCCAUGCCUGCAGGUCGACUCUAGAAAACAUG
PUM1 PUF domain R5-RRG
  binding signal: 2.29 log2 enrichment (interaction score)
PUM1 PUF domain R6-VWT
  binding signal: 1.67 log2 enrichment (interaction score)
PUM1 PUF domain R5-SHL
  binding signal: 2.34 log2 enrichment (interaction score)
PUM1 PUF domain R3-YYG
  binding signal: 4.58 log2 enrichment (interaction score)

## GGCUAGAACUAGUGGAUCCCCCGGCGCCCGGCGGCUCGAGCCCGGGUAAGUGUAAAUUGUCUGCAUGCCGCCGGGCGCCAUGCCUGCAGGUCGACUCUAGAAAACAUG
PUM1 PUF domain R1-RLQ
  binding signal: 4.94 log2 enrichment (interaction score)

## GGCUAGAACUAGUGGAUCCCCCGGCGCCCGGCGGCUCGAGCCCGGGUAAGUGUGAAUAGUCUGCAUGCCGCCGGGCGCCAUGCCUGCAGGUCGACUCUAGAAAACAUG
PUM1 PUF domain R5-RRG
  binding signal: 1.66 log2 enrichment (interaction score)

## GGCUAGAACUAGUGGAUCCCCCGGCGCCCGGCGGCUCGAGCCCGGGUAAGUGUAAAUGGUCUGCAUGCCGCCGGGCGCCAUGCCUGCAGGUCGACUCUAGAAAACAUG
PUM1 PUF domain R1-RLQ
  binding signal: 2.26 log2 enrichment (interaction score)

## GGCUAGAACUAGUGGAUCCCCCGGCGCCCGGCGGCUCGAGCCCGGGUAAGUGUAAAAAGUCUGCAUGCCGCCGGGCGCCAUGCCUGCAGGUCGACUCUAGAAAACAUG
PUM1 PUF domain R2-LFI
  binding signal: 4.64 log2 enrichment (interaction score)

## GGCUAGAACUAGUGGAUCCCCCGGCGCCCGGCGGCUCGAGCCCGGGUAAGUGUAAGUAGUCUGCAUGCCGCCGGGCGCCAUGCCUGCAGGUCGACUCUAGAAAACAUG
PUM1 PUF domain R3-YYG
  binding signal: 6.37 log2 enrichment (interaction score)

## GGCUAGAACUAGUGGAUCCCCCGGCGCCCGGCGGCUCGAGCCCGGGUAAGUGUCAAUAGUCUGCAUGCCGCCGGGCGCCAUGCCUGCAGGUCGACUCUAGAAAACAUG
PUM1 PUF domain R5-RKP
  binding signal: 3.3 log2 enrichment (interaction score)
PUM1 PUF domain R5-RRG
  binding signal: 4.19 log2 enrichment (interaction score)
PUM1 PUF domain R5-RCK
  binding signal: 4.05 log2 enrichment (interaction score)
PUM1 PUF domain R5-SHL
  binding signal: 0.12 log2 enrichment (interaction score)

## GGCUAGAACUAGUGGAUCCCCCGGCGCCCGGCGGCUCGAGCCCGGGUAAGUGAAAAUAGUCUGCAUGCCGCCGGGCGCCAUGCCUGCAGGUCGACUCUAGAAAACAUG
PUM1 PUF domain R6-VWT
  binding signal: 6.13 log2 enrichment (interaction score)
PUM1 PUF domain R6-IFT
  binding signal: 4.79 log2 enrichment (interaction score)
PUM1 PUF domain R6-EWL
  binding signal: 7.27 log2 enrichment (interaction score)
